According to article PMC4336329 (PLoS ONE, 2015):
Among all 310,000 compounds or so, about 14,000 (4.5%) showed an effect of 50% or more. Effects have a minus sign here. This excerpt belongs to a sample that is enriched for strong results.

Target: human ether-à-go-go-related gene (hERG) potassium channel (human, UniProt Q12809)
Assay: primary screen, population patch clamp on CHO cells stably expressing hERG; higher = less effect of the substance
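Also: peak tail current of the secondary pulse compared with the same well before compound.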

Sequence of human ether-à-go-go-related gene (hERG) potassium channel (Q12809 whole entry, looked up): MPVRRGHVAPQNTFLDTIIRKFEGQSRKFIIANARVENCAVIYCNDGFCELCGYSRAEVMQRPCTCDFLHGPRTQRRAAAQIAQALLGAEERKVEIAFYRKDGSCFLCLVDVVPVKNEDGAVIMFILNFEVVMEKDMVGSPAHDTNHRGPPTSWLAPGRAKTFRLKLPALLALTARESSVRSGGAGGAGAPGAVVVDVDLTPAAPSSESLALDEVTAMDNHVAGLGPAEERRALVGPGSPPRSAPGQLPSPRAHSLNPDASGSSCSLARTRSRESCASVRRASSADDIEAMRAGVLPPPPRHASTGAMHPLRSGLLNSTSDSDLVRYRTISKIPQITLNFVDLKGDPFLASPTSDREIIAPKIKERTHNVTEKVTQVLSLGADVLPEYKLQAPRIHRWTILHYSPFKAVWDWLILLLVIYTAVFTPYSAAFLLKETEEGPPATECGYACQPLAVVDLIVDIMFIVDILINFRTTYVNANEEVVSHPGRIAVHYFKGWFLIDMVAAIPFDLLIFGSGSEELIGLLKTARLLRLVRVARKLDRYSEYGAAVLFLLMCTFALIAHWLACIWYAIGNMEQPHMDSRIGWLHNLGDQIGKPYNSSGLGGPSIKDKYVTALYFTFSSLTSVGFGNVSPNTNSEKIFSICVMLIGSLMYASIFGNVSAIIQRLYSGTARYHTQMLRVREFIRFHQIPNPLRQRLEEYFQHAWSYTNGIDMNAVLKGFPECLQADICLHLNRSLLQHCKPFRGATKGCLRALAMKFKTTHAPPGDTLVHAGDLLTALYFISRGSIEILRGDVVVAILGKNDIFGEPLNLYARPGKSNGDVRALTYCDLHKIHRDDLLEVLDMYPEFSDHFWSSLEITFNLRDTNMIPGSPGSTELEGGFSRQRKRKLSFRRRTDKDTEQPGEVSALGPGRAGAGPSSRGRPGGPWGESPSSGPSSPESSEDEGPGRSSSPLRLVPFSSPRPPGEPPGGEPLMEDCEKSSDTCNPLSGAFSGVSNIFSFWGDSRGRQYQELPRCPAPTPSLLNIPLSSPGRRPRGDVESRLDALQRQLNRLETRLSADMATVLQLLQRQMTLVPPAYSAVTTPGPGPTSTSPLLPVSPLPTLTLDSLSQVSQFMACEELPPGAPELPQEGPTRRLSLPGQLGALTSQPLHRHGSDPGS

Compound	hERG current change (%, negative = inhibition) at 10uM
ON1C2CCCCC2N(O)C1c1ccccc1F (centres unmarked)	16.7%
COc1ccccc1CN(C)S(=O)(=O)c1cccs1	4.72%
Cc1cc(-c2ccco2)n2c(nc3ccccc32)c1C#N	-25.9%
COC(=O)C1=C(c2c(C)noc2C)C[C@@H]2CC[C@H]1N2C(=O)NCc1ccco1	19%
Cc1ccc(N2C(=O)NC(=O)C(CCc3ccncc3)(Cc3cccc(Cl)c3Cl)C2=O)cc1 (centres unmarked)	6.14%
O=C(NCCC(=O)N1CCN(c2ncccn2)CC1)c1ccccc1	11.6%
CC1(C)CC2CC(C)(CN2CC(O)COc2ccccc2)C1.O=C(O)C(=O)O (centres unmarked)	-41.5%
CC(=O)N1N=C(c2cccc([N+](=O)[O-])c2)OC1c1ccccc1Cl (centres unmarked)	-25.8%
CCOC(=O)C1CCCN(C2CC(=O)N(c3ccc(C(C)C)cc3)C2=O)C1 (centres unmarked)	-10%
CNC(=S)Nc1cc(S(=O)(=O)Nc2cc(Cl)ccc2Cl)ccc1N1CCCC1	-12.4%
NS(=O)(=O)c1ccc(CCNc2nc(CN3CCOCC3)nc3sc4c(c23)CCC4)cc1	-31.2%
O=c1cc(-c2ccccc2)nc(N2CCCCC2)[nH]1	-13.7%
COc1ccc(N=NC2=C(O)CC(C)(C)CC2=O)cc1	-9.39%
CCOc1ccc(OCC)c(NC(=O)CN2CCN(C(=O)c3ccco3)CC2)c1	-59%
CC(C)Oc1ccccc1-c1cc(C(=O)N/N=C/c2cccnc2)c2ccccc2n1	-51.1%
Cc1ccccc1NC(=O)c1oc(=O)c2ccccc2c1-c1ccccc1	-1.57%
CCCCN1C(N)=NC[C@@H]1Cc1ccccc1	0.376%
COc1ccc(C(=O)N/C(=C\c2cccc3ccccc23)C(=O)N2CCN(C)CC2)cc1OC	-50.6%
O=C(CCc1ccccc1)Nc1ccnn1C1CCN(Cc2ncc[nH]2)CC1	19%
CC(C)C(c1nnnn1Cc1cccs1)N1CCN(c2ccccc2)CC1 (centres unmarked)	20%
O=[N+]([O-])c1ccc(N2CCN(c3ccccc3Cl)CC2)cn1	-34.3%
COc1ccc(CCC(=O)N2CCN(c3ccccc3)CC2)cc1OC	14%
O=C(Nc1ccccc1C(=O)Nc1ccccn1)c1ccc([N+](=O)[O-])cc1	-18%
Cn1nccc1NC(=O)Nc1cccc(Cl)c1Cl	16.5%
CCC(=O)Nc1ccccc1C(=O)OCC(=O)c1ccccc1	-28.1%
O=C(c1ccc(F)cc1)N1CCN(c2ccc([N+](=O)[O-])c(N3CCCCC3)c2)CC1	-15.3%
Fc1ccc2c(c1)nnn2C1CCN(Cc2c(Cl)cccc2Cl)CC1	7.11%

Compound	hERG current change (%, negative = inhibition) at 10uM
CCOc1ccc(C(=O)NCC(=O)N2CCC(C)CC2)cc1OCC	3.68%
CC(C)CCNC(=O)COc1ccc(C(=O)c2ccccc2)cc1	-23.8%
CN1CCN(C(=O)C2=C[C@H](c3ccc4c(c3)OCO4)C[C@H](OCCCCO)O2)CC1	-8.06%
COc1cc(CN2CCC(n3nccc3NC(=O)CCCc3ccccc3)CC2)ccc1O	-31.1%
COc1ccc(C(=O)C2CCCN(Cc3ccc(C)s3)C2)c(OC)c1 (centres unmarked)	-53.7%
COc1cccc(-c2nn[nH]n2)c1O	9.02%
O=C(CN1CCOCC1)Nc1ccc(NC(=O)c2ccccc2F)cc1	10.7%
CC(C(=O)Nc1ccc(C#N)cc1)N(C)CC(=O)Nc1cccc(F)c1 (centres unmarked)	-64.7%
Cc1nc(NCc2ccco2)c2c3c(sc2n1)CCC3	-24.3%
O=C(C(c1ccccc1)c1ccccc1)N1CCN(CCN2C(=O)c3cccc4cccc(c34)C2=O)CC1	-4.74%
C=CCn1c(O)c(C=NCCCOc2ccc(CC)cc2)c(=O)[nH]c1=S	21.8%
Cn1c(N)c(C(=O)COC(=O)COc2ccc(Br)cc2)c(=O)n(C)c1=O	-72.6%
CCC(=O)N(CC)c1nc(-c2ccc(OC)cc2)cs1	-5.81%
CN(C)CCOc1ccccc1-c1ccccc1.O=C(O)C(=O)O	-4.52%
CC1CCC(NC(=O)C(Cc2ccccc2)n2cccc2)CC1 (centres unmarked)	-14.9%
CCn1c(SCC(=O)Nc2ccc3c(c2)OCCO3)nnc1-c1ccco1	-25.9%
COc1ccc(N2CCN(C(c3cccs3)C(C)NS(C)(=O)=O)CC2)cc1 (centres unmarked)	7.84%
COc1ccc(C(C(O)C(=O)c2c[nH]c3ccccc23)N2CCN(c3ccccc3)CC2)cc1 (centres unmarked)	-13.8%
O=C(Nc1cccc(Cl)c1)/C(=C\c1cccnc1)NC(=O)c1ccco1	-67%
COc1ccccc1N1CCN(C(c2ccc(C)cc2)c2nnnn2C(C)C)CC1 (centres unmarked)	-5.61%
Cc1sc2ncnc(NCCc3ccc(S(N)(=O)=O)cc3)c2c1C	12.6%
Cl.c1ccc(CCCN2CCN(CCOC(c3ccccc3)c3ccccc3)CC2)cc1	-71.8%
CCN(CC)S(=O)(=O)c1ccc(N2CCCC2)c(C(=O)OCC(=O)N2CCCC2)c1	-3.73%
COc1ccc(CCN2C(=O)N[C@@H](CCC(=O)O)C2=O)cc1	19%
N#Cc1ccc(OCC(=O)N2CCN(c3ccc(C(F)(F)F)cn3)CC2)cc1	-54.7%
Cc1cc(Br)ccc1OCCCCNCCO.O=C(O)C(=O)O	-28.1%
